Compound activity deposited in PubChem by Broad Institute.
aSyn UTR act = Activators working through SNCA 5'UTR binding (MLPCN); alpha-synuclein 5'UTR reporter, activators screen; activity score, % (tested at 7.5 µM), hits read low; 7.1% of 300,000 active; in the data active = activity score below about -60%
* marks the source's active call; other numbers are inactive results. A selection follows.

SMILES | aSyn UTR act
Cc1ccc(NC(=O)OCCNC(=O)OC(C)C)cc1 | -72.8*
CCC(=O)Nc1ccc2oc(-c3ccccc3Br)nc2c1 | -185.8*
Cc1nc(NC(=O)c2cccs2)ccc1Br | -284.2*
O=C(NCCC1=CCCCC1)c1ccc([N+](=O)[O-])cc1 | -146.7*
COc1cccc(-c2ncc3ccccn23)c1 | -123.5*
O=C(Cn1cnc2ccccc2c1=O)c1ccc(Br)cc1 | -153.2*
Cc1cccc(C(=O)Nc2ccc3ccccc3c2)c1 | -110.9*
O=C(Cn1nnc(-c2ccc(NC(=O)c3ccccc3F)cc2)n1)NCc1ccc(F)cc1 | -65.8*
Cc1nc2cc(-c3ccc(Cl)cc3)nn2c(C)c1CCC(=O)NC(C)c1ccc2c(c1)OCCO2 (stereo not drawn) | 73.8
O=c1oc2cc(OCc3ccc([N+](=O)[O-])cc3)ccc2c2c1CCCC2 | -65.4*
Cc1nnn(-c2nonc2N)c1C(=O)N/N=C/c1ccccc1O | 67.8
O=C1NC(c2ccc(Br)cc2)=N/C1=C/c1ccco1 | -148.6*
CCOc1ccc(C(=O)NCCc2ccccc2)cc1 | 61.1
c1ccc(-c2csc(N3CCOCC3)n2)cc1 | -145.1*
Cc1ccc(-c2cn(-c3ccccc3)c(SCC(=O)NC3CCS(=O)(=O)C3)n2)cc1C (stereo not drawn) | -143.5*
O=C(Nc1ccc2c(c1)OCCO2)c1cccc(Cl)c1Cl | -140.1*
O=C(Nc1ccc([N+](=O)[O-])cc1)Nc1ccc2c(c1)OCCO2 | -92.0*
Cc1cccc(NC(=O)c2ccc(CN3CCN(Cc4ccccc4)CC3)cc2)c1 | -76.8*
CO/C([O-])=N/c1c[n+](-c2ccc(C)cc2)no1 | -61.5*
Nc1c(C(=O)c2ccccc2)oc2ccc([N+](=O)[O-])cc12 | -110.5*
O=C(N/N=C/c1ccc(OCc2ccccc2)cc1)c1ccncc1 | -164.1*
Cn1c(-c2ccc3ccccc3n2)[n+](C)c2ccccc21 | -64.9*
O=C(Nc1cnc2ccccn2c1=O)c1ccc(Cl)cc1 | -138.7*
O=C(Nc1ccc(NC(=O)C2CC2)cc1)c1cccs1 | -168.6*
CCn1ncc(/C=C/C(=O)c2ccccc2)c1C | -70.5*
SMILES | aSyn UTR act
O=C(/C=C/c1ccc(F)cc1)NCc1ccco1 | -75.1*
Cc1nc(C(C)NC(=O)CCc2nnc(CCCc3ccccc3)o2)c(C)s1 (stereo not drawn) | -174.0*
COc1ccc(N2CCN(C(=O)c3ccc4nc(N5CCCCC5)sc4c3)CC2)cc1 | -192.1*
O=C(Nc1nnc(C2CCCCC2)s1)c1ccc(Br)s1 | -219.0*
C(=N\Nc1ncnc2nc[nH]c12)/c1cccs1 | -68.7*
COc1ccc(-c2oc3ccc(N4CCOCC4)cc3c2C#Cc2ccc(N)cc2)cc1 | -91.6*
COc1ccc(CC(=O)c2ccc(OC3OC(CO)C(O)C(O)C3O)cc2O)cc1 (stereo not drawn) | -68.7*
Cc1cc(C(=O)Nc2ccc(Cl)cc2)c(C)n1Cc1cccs1 | -67.2*
COc1cccc(C(=O)Nc2ccc(N(C)C)cc2)c1OC | -213.6*
CCCCOc1ccc(-c2ncc(N)cn2)cc1 | -95.3*
COc1cccc(OCc2cc(C(=O)N(C)CCOc3ccc(C)cc3)no2)c1 | -133.0*
NC(=O)CCCn1c(C(=O)c2cc(Cl)c(N)c(Cl)c2)c2ccc([N+](=O)[O-])cc2[n+]1[O-] | 71.4
O=C(Nc1ccc(Br)cc1)c1ccc2ncsc2c1 | -127.9*
O=C(Nc1ccc2c(c1)OCCO2)c1cc(F)c(F)cc1Cl | -194.8*
Cc1cc2nc(-c3ccc(SCC(=O)Nc4ccc5c(c4)OCCO5)nc3)[nH]c2cc1C | -207.0*
Cc1cc(=O)oc2cc(NC(=O)c3ccnn3C)ccc12 | -135.3*
NS(=O)(=O)c1ccc(O)c(NC(=O)c2ccc([N+](=O)[O-])o2)c1 | -62.0*
COc1ccc(C(=O)NC(=S)NCC2CCCO2)cc1 (stereo not drawn) | -71.4*
c1ccc(Nc2nc(-c3cccs3)cs2)nc1 | -165.3*
Cc1ccc(NC(=O)COc2ccccc2C(=O)Nc2ccccc2)cc1Cl | -82.0*
CCOC(=O)c1c(C)[nH]c(C(=O)Nc2ccc(C)c(Cl)c2)c1C | -107.9*
O=C(NC(=S)NCC1CCCO1)c1ccc(Br)o1 (stereo not drawn) | -108.4*
Cc1ccc(C)c(NC(=O)c2cc(=O)c3ccccc3o2)c1 | -133.6*
CN(C)/C=C/C(=O)c1cnc(-c2ccccc2Cl)s1 | -127.5*
CCOC(=O)c1c(C)[nH]c(C(=O)OCC(=O)c2ccccc2)c1C | -99.0*
SMILES | aSyn UTR act
O=C(Nc1ccccc1Cl)c1ccc2nc(N3CCOCC3)sc2c1 | -98.8*
Cc1ccc(NC(=O)CCc2c(C)nn(-c3ccc(N4CCOCC4)nn3)c2C)cc1F | -85.7*
O=C(Nc1ccccc1)Nc1nnc(-c2cccs2)s1 | -181.7*
O=C(Nc1nccs1)c1cc2c(s1)CCCCC2 | 72.0
Cc1ccccc1OCCCn1c(=O)sc2ccccc21 | -129.8*
CCOc1ccc2nc(N3CCOCC3)nc(C)c2c1 | -178.1*
O=C(/C=C/c1ccc(-c2ccccc2[N+](=O)[O-])o1)c1ccccc1 | -120.4*
Cc1cccnc1NC(=O)/C=C/c1ccc2c(c1)OCO2 | -151.4*
Cc1nc(C(C)NC(=O)c2cc(COc3ccc(C)c(C)c3)on2)c(C)s1 (stereo not drawn) | -82.2*
Cc1ccc(-c2nnc(-c3cccnc3)o2)cc1 | -113.1*
Cc1cc(C(=O)Nc2nnc(C3CCCCC3)s2)no1 | -63.5*
O=[N+]([O-])c1nn(-c2ccc3c(c2)OCCO3)n(O)c1=NCc1ccc(F)cc1Cl | -139.6*
COc1ccc(C2=NN(C(=O)COc3ncnc4ccccc34)C(c3ccco3)C2)cc1 (stereo not drawn) | 64.0
COc1ccccc1-n1cnc2cc(NCc3cccs3)ccc21 | 54.9
CC#CC(=O)N1CCC(C(=O)Nc2ccc(Oc3ccccc3)nc2)CC1 | -175.2*
COc1ccc2nc(N3C(=O)C(O)=C(C(=O)c4ccco4)C3c3ccccc3OC)sc2c1 (stereo not drawn) | -114.2*
CN1CCN(C2=C(Cl)C(=O)N(CCc3ccccc3)C2=O)CC1 | -111.8*
Cc1ccc(OCC(=O)Nc2ccc(F)cc2)c([N+](=O)[O-])n1 | -166.7*
O=C(Cn1cnc2ccccc2c1=O)c1ccc(Cl)cc1 | -90.3*
CCN(CC)c1ccc(/C=N/NC(=O)C2CC2)cc1 | -61.8*
O=C(Cc1cc2ccccc2o1)NCc1ccc(F)cc1 | -78.7*
O=c1c2ccccc2nc(/C=C/c2c[nH]c3ccccc23)n1CCO | -160.0*
Cc1ccc(C(=O)Nc2scc(-c3ccccc3)c2C(=O)O)cc1 | -91.8*
COc1ccccc1Nc1nc2ccccc2n1C | -121.7*
COc1ccc(/C=C/C(=O)Nc2cccc(C(C)=O)c2)cc1 | -95.3*
SMILES | aSyn UTR act
Cc1ccccc1-c1nc(-c2ccc(Br)o2)no1 | -110.1*
N/C(=N\OC(=O)c1csnn1)c1ccc(C(F)(F)F)cc1 | -67.4*
COc1ccc(-n2c(O)c(/C=N/Nc3nc(C)cc(C)n3)c3ccccc3c2=O)cc1OC | 119.9
O=C(Nc1nc(-c2ccc3c(c2)OCCO3)cs1)C1CCCC1 | -150.8*
O=C(Nc1ccc(NC(=O)c2cccs2)cc1)c1cccs1 | -140.8*
Cc1ccc(C)c(NC(=O)c2ccccc2O)c1 | -96.3*
O=C(Nc1nc2ccsc2c(=O)s1)c1ccc(F)cc1 | -158.2*
Cc1ccc(-c2nc3ccccc3o2)cc1NC(=O)c1ccc2c(c1)OCO2 | -150.8*
O=C1CCN(Cc2ccccc2)CCN1CCOc1ccccc1 | -99.3*
Oc1ccc(F)cc1-c1cc(-c2ccc3c(c2)OCCO3)n[nH]1 | -151.5*
CC(C)=CCc1c(O)cc2c(=O)c3ccc(O)cc3oc2c1O | -140.7*
CC(C)CC(=O)Nc1ccc2oc(-c3ccncc3)nc2c1 | -74.2*
Cc1cccc(Nc2nnc(SCC(=O)NC(=O)Nc3ccc4c(c3)OCCO4)s2)c1 | -95.2*
O=C(Nc1ccc2oc(-c3ccc(Cl)c(Cl)c3)nc2c1)c1ncn[nH]1 | -168.4*
COc1cc(/C=N/n2cnnc2)ccc1OCCSc1ccc(C)cc1 | -78.1*
